This is a sample that favours compounds with a hit; in the whole collection about 27% have one here.
CYP2C9 inh: human CYP2C9 inhibition; P11712; CYP2C9 Supersomes, luciferin-H conversion, luminescence; inhibition, % at 5 µM; actives 20% (n = 96,000);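 active = blocking of liver enzyme CYP2C9 beyond about 50% at 5 µM, limit read from the data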
CYP2C9 act: increases human cytochrome P450 2C9 activity; P11712; recombinant CYP2C9, luciferin-H conversion, luminescence; active compounds read high; factor 1 = untreated enzyme, 0 = blocked; activation factor at 5 µM; actives 1.4% (n = 96,000);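 active = activation factor of 2 or more for CYP2C9 at a 5 µM dose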;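 note: 0 = sulfaphenazole-blocked wells and 1 = vehicle-only wells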
CYP2C19 act: cytochrome P450 2C19 (human) activation; recombinant CYP2C19, luciferin-H EGE luminescence; active compounds read high; 0 = fully inhibited enzyme, 1 = untreated enzyme; P33261; 96,000 tested, under 10 active; activation factor at 5 µM;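 active = activation factor of at least 2 at 5 µM in the primary screen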;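 note: 0 = wells with 2.5 mM tranylcypromine and 1 = vehicle-only wells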
Target sequence (P33261 whole entry, looked up): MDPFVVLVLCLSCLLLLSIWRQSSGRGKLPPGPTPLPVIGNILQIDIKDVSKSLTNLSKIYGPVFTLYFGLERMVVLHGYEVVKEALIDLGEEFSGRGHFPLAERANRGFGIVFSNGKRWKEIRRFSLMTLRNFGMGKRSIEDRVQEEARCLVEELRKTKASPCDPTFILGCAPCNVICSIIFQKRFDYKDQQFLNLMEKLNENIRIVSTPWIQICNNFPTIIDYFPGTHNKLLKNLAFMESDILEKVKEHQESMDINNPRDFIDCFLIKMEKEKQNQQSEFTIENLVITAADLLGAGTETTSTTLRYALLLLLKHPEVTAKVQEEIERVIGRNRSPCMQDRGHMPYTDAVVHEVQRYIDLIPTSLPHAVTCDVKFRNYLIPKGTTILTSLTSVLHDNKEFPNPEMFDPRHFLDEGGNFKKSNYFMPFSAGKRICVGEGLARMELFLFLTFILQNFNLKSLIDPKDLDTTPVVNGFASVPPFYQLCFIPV
sEH inh: inhibitors of human soluble epoxide hydrolase | actives 0.34% (n = 91,000) | P34913 | recombinant human sEH enzymatic activity assay | inhibition, % at 2 µM; in the data active = inhibition above about 80%
CYP2C19 inhib: inhibitors of human CYP2C19 | CYP2C19 Supersomes, luciferin-H EGE luminescence, 30 min | inhibition, % at 5 µM | actives 21% (n = 96,000) | AID 778;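 active = CYP2C19 inhibition above a set limit at 5 µM in the primary screen, cut at about 50% in these data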;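 note: plate controls were negative control wells for no effect and 2.5 mM tranylcypromine positive control for full effect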
sEH act: increases human soluble epoxide hydrolase activity | purified human sEH enzymatic activity, activator screen | actives 0.04% (n = 91,000) | AID 717 | activation, % at 2 µM | P34913; in the data active = activation above about 37%
* = called active by the depositor; . = not tested or not shown.

SMILES	CYP2C9 inh	CYP2C9 act	CYP2C19 act	sEH inh	CYP2C19 inhib	sEH act
COc1cc(C(=O)O/N=C(\N)c2ccncc2)cc(OC)c1OC	89*	0.1	0.3	3	72*	0
Cc1ccc(-c2cc(C(=O)Nc3ccc(S(=O)(=O)Nc4cc(C)on4)cc3)c3ccccc3n2)c(C)c1	41	0.6	1	10	-3	-9
CC(C)(C)OC(=O)N1CCN(c2ccc(CNC(=O)c3ccc(Cl)cc3)cc2)CC1	48	0.5	0.6	2	38	-3
CCC(=O)NC(=S)Nc1cccc(NC(=O)c2ccc(Cl)cc2Cl)c1	-5	1	0.9	14	9	-14
Cc1ccc(NC(=O)N2CCc3ccccc3C2)cc1	12	0.9	0.1	30	93*	-30
O=C(NC1CCCCCC1)c1cccs1	21	0.8	0.7	12	35	-12
Cc1ccc2nc(SCc3ccc([N+](=O)[O-])cc3)[nH]c2c1	.	.	.	7	.	-8
CC1=C(OC(=O)c2ccccc2)C(C)(C)C(c2ccc(Br)cc2)OC1=O (stereo not given)	61*	0.4	0.8	-4	19	6
O=C(COc1ccc(S(=O)(=O)NC2CCCCC2)cc1)Nc1ccc2c(c1)OCCO2	80*	0.2	0.6	26	44	-27
CCCNC(=O)CCn1c(-c2ccc(C)cc2)cc(C(=O)OCC)c1C	62*	0.4	0.3	3	66*	-4
CC(C)(C)c1nc(N2CCN(C(=O)c3ccco3)CC2)c2nnn(Cc3ccccc3)c2n1	24	0.8	1	-7	2	8
O=C(Nc1ccc2c(c1)CCC2)c1cccc(S(=O)(=O)N2CCN(c3ccccc3)CC2)c1	68*	0.3	0.5	32	51*	-31
O=S(=O)(NCc1ccccc1)c1ccc(Cl)cc1	72*	0.3	0.2	-10	80*	6
CCc1ccc(NC(=O)N(C2CCCCC2)C(C)c2cccnc2)cc1 (stereo not given)	16	0.8	0.8	28	17	-28
N#CC1=C(N)OC2=C(CC/C2=C\c2ccccc2)C1c1ccccc1 (stereo not given)	70*	0.3	0.7	15	26	-15
CCOC(=O)CCCc1c[nH]c2ccccc12	33	0.7	0.7	6	32	-7
O=[N+]([O-])c1ccc(Sc2ccccc2Cl)nc1	1	1	0.4	-2	62*	4
Cc1cc(NCC(C)C)n2ncnc2n1	-18	1.2	1.1	-3	-14	7
COc1ccc(OCC(O)Cn2ccnc2C)cc1 (stereo not given)	.	.	.	3	.	-3
Cc1nn2c(-c3ccc(Cl)cc3)ccnc2c1-c1ccccc1	-23	1.2	1.1	8	-6	-6
Cc1onc(-c2ccccc2)c1C(=O)NC(CC(=O)O)c1ccc(OC(C)C)cc1 (stereo not given)	-5	1.1	0.9	-17	8	15
CNC(=O)CSc1nnnn1CCCOC	-26	1.3	1.1	-15	-6	17
Cc1nc(SCn2nnc3ccccc3c2=O)nc(C)c1C	8	0.9	0.2	.	75*	.
COc1cccc(C(=O)CSc2nc3ccccc3n2CC(=O)N(C(C)C)C(C)C)c1	.	.	.	2	.	3
Nn1cnnc1SCC(=O)Nc1ccc2c(c1)OCCO2	0	1	1	-8	0	7
SMILES	CYP2C9 inh	CYP2C9 act	CYP2C19 act	sEH inh	CYP2C19 inhib	sEH act
CCOC(=O)N1CCN(S(=O)(=O)c2cccc3cccnc23)CC1	-230	3.3*	0.1	-3	91*	5
CC1=CC(C)(C)N(C(=O)CN2C(=O)c3ccccc3C2=O)c2ccc(C)cc21	.	.	.	-16	.	15
OCCn1c(SC2CCCCC2)nc2ccccc21	16	0.8	0.6	4	39	-1
COc1nc(OC)nc(N2CCC(NC(=O)C(Cc3ccc(C(C)C)cc3)NC(C)=O)CC2)n1 (stereo not given)	57*	0.4	0.6	10	36	-6
CCOc1ccc2c(c1)s/c(=N\S(=O)(=O)c1ccc(OC)cc1)n2C(F)F	45	0.6	0.4	-9	61*	12
CC1CCc2nc(NC(=O)c3ccc(S(=O)(=O)N4CCCc5ccccc54)cc3)sc2C1 (stereo not given)	54*	0.5	1	-2	1	4
O=C(Cn1nnc(-c2ccccc2NC(=O)c2cccs2)n1)Nc1ccccc1	76*	0.2	0.8	-14	23	11
O=C(/C=C\Nc1cccc(F)c1)c1ccc2c(c1)OCO2	31	0.7	1	-4	-4	7
COc1cc(NC(=O)c2ccccc2)c(OC)cc1NC(=O)CN1CCN(c2ccccn2)CC1	26	0.7	0.9	1	15	-1
O=C(CCCCCn1c(=O)[nH]c2ccsc2c1=O)NCc1ccc(F)cc1	88*	0.1	0.6	20	35	-22
Cc1[nH]nc2c1/C(=N\O)CC(C)(C)C2	26	0.7	0.5	7	51*	-6
CCOc1cc(C)nc(NCCc2ccc(OC)c(OC)c2)n1	21	0.8	0.3	0	66*	-1
CN1CCN(S(=O)(=O)c2ccc(N(C)Cc3cccs3)nc2)CC1	-40	1.4	1	1	4	0
Cc1nc2cc(NC(=O)NCCC3=CCCCC3)ccc2o1	20	0.8	0.7	81*	26	-81
CNc1oc(-c2ccc(C)cc2)nc1P(=O)(c1ccccc1)c1ccccc1	81*	0.2	0.8	-3	25	4
CCc1ccc(N(CC(=O)Nc2nc3ccc(C)cc3s2)S(=O)(=O)c2c(C)noc2C)cc1	93*	0.1	0.4	-6	58*	4
Cc1ccccc1CN(c1ccc(C(=O)N2CCc3ccccc3C2)cc1)S(C)(=O)=O	63*	0.4	0.5	-6	55*	9
CCSC1=N/C(=C\c2ccc(C(=O)O)cc2)C(=O)S1	2	1	0.9	-7	6	6
O=c1c2sc3nc(N4CCOCC4)c4c(c3c2nnn1Cc1ccccc1)CCCC4	3	1	1	1	2	2
O=C(NCCOc1ccccc1)c1cc2ccccc2o1	12	0.9	0.5	2	48	-6
COC(=O)c1ccc(S(=O)(=O)N2C3CCC2CC(NC(=O)NC2CCCCC2)C3)cc1 (stereo not given)	32	0.7	0.7	98*	28	-98
CCOC(=O)c1nnn(-c2nonc2N)c1CN(C)Cc1ccccc1	83*	0.2	0.7	.	33	.
COc1cc(OC)c(C(=O)Nc2cccc(C(C)=O)c2)cc1OC	59*	0.4	0.7	-2	33	5
CCOc1cc(C2CC(=O)Nc3cc(C)c(C)cc32)ccc1O (stereo not given)	84*	0.2	0.1	-1	87*	-1
CCOc1ccccc1N(CC(=O)N1CCOCC1)S(=O)(=O)c1ccccc1	76*	0.2	0.7	4	29	-1

Screening data: PubChem BioAssay, several laboratories
